Compound activity: PubChem, National Center for Advancing Translational Sciences (NCATS)
Compounds with a hit are over-represented: about 2.3% of the library has one in this group of screens.
Nrf2 ARE act – activates Nrf2 signaling; AREc32 ARE-luciferase reporter (MCF7-derived line), luminescence, 24 h; Potency, µM (titrated, usually from 46.1 µM), without a hit: top-dose activation, hits mostly activators; 0.31% of 410,000 active; AID 624171; further: potency means the concentration at half of the fitted maximal effect; % of control where 0% means no effect; nearly all actives have a fitted effect of over 65% in size
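For detection, Steady-Glo was added and plates sat 30 min at RT; before that, AREc32_Fluc cells grown overnight in OPTI-MEM/5% FBS had been treated with 23 nL compound for 24 hr at 37 deg C.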
Anesthetic bind – binds horse apoferritin like a general anesthetic; P02791; apoferritin/1-aminoanthracene competitive binding, fluorescence; Potency, µM (doses to about 77.5 µM), for inactives: top-dose activity change, negative = displacement, most hits filed as inhibitors; AID 485281; 0.074% of 350,000 active; further: potency means the concentration at half of the fitted maximal effect; on the % scale 0 is the no-effect control and ±100 the full control effect; nearly all actives have a fitted effect of over 20% in size
Target sequence (P02791 2-175 limits assumed): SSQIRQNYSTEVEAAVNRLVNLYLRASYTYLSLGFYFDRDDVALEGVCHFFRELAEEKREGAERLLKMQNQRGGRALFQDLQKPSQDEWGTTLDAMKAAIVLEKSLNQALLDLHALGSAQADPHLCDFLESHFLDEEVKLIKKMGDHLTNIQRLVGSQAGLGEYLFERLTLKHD
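Apoferritin-based anesthetic binding model; compound displacement of fluorescent 1-AMA measured as endpoint fluorescence after 10 minutes at room temperature, scaled to free-ligand and complex controls.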
IDH1 R132H inh – inhibitors of human mutant IDH1 R132H; O75874; IDH1-R132H enzyme, NADPH consumption, diaphorase/resazurin fluorescence; Potency, µM (doses to about 76.6 µM), for the others: at the highest dose activity change, negative = inhibition, hits mostly inhibitors; 0.093% of 390,000 active; further: potency means the concentration at half of the fitted maximal effect; on the % scale 0 is the no-effect control and ±100 the full control effect; nearly all actives have a fitted effect of over 65% in size
Target sequence (O75874 whole entry R132H, stated change not applied): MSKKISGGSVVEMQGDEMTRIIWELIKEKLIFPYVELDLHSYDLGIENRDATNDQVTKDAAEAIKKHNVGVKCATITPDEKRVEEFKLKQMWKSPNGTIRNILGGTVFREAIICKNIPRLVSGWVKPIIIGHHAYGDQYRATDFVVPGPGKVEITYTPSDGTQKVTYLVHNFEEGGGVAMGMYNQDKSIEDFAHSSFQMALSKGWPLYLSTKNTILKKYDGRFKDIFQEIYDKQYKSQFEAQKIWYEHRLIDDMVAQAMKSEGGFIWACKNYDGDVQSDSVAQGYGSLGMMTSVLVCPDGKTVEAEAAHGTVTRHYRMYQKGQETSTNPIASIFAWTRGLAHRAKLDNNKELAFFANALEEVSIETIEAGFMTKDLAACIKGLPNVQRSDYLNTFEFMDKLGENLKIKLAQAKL
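IDH1-R132H (0.5 ug/mL dispensed) in pH 7.5 Tris buffer was preincubated 30 min with compound, then given a substrate mix of 0.016 mM NADPH and 2 mM alpha-KG for 80 min at room temperature; remaining NADPH was read by diaphorase/resazurin fluorescence.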
Nrf2 block – inhibitors of Nrf2 signaling; A549 ARE-Fluc reporter, luciferase luminescence, 18-24 h; Potency, µM (top dose mostly 46 µM), for inactives: at the highest dose activity change, negative = inhibition, hits mostly inhibitors; 2.1% of 360,000 active; further: potency means the concentration at half of the fitted maximal effect; on the % scale 0 is the no-effect control and ±100 the full control effect; nearly all actives have a fitted effect of over 60% in size
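A549 ARE_Fluc cells, 5000/well, 5% FBS OPTI-MEM; compounds in dose-response, 18-24 h at 37 °C/5% CO2; CellTiter-Fluor viability read (Ex 405/Em 525), then BugLite luciferase luminescence = Nrf2 activity.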
Giardia kill – kills Giardia lamblia; Giardia lamblia trophozoite viability; activity change, % at 7.66 µM, hits read low; 0.15% of 340,000 active; AID 540267; in the data active means activity change below about -80%; inconclusive means between about -30% and that limit;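 further: parasites exposed to compound for two days anaerobically before the ATP read; on the % scale 0 is the no-effect control and ±100 the full control effect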
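Each well holds 100 Giardia trophozoites and compound. After two days (48 hrs) at 37 deg C in anaerobic conditions, ATP is quantified by luminescence.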
A549 tox – kills or reduces viability of A549 cells in Nrf2 counter-screen; AID 504648; 0.16% of 390,000 active; A549 ARE-Fluc cells, CellTiter-Fluor viability, 18-24 h; Potency, µM (titrated, usually from 46 µM), inactives show top-dose activity change, negative = cytotoxicity, hits mostly inhibitors; further: potency means the concentration at half of the fitted maximal effect; on the % scale 0 is the no-effect control and ±100 the full control effect
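Cytotoxicity counterscreen: CellTiter-Fluor fluorescence was measured in A549 ARE_Fluc cells after 18-24 h of compound exposure in a concentration series. The subsequent BugLite luminescent read reports ARE-luciferase activity.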
Resorufin autofl – counter-screen for mutant IDH1 inhibitors: fluorescence interference; Resorufin detection reagent fluorescence interference, cell-free; inhibition of signal, % at 51.2 µM; 750 tested, under 10 active; shares compounds with IDH1 R132H inh;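 further: 0% = wells with normal resorufin and full inhibition = wells lacking resorufin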
IDH1 WT – wild-type IDH1 (human) inhibition counterscreen; shares compounds with IDH1 R132H inh; Potency, µM (top dose mostly 115 µM), inactives show at the top dose activity change, negative = inhibition, usual class: inhibitors; WT IDH1 enzyme, NADPH diaphorase/resazurin fluorescence; AID 623995; 9% of 750 active;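 further: potency means the concentration at half of the fitted maximal effect; 0% = full WT IDH1 enzyme control and full inhibition = no enzyme wells; nearly all actives have a fitted effect of over 55% in size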
IDH1 R132H conf – mutant IDH1 (human) inhibition, confirmed | IDH1 R132H enzyme, NADPH diaphorase/resazurin fluorescence | shares compounds with IDH1 R132H inh | Potency, µM (series often up to 76.6 µM), for inactives: at the top dose activity change, negative = inhibition, actives largely listed as inhibitors | 83% of 750 active; further: potency means the concentration at half of the fitted maximal effect; nearly all actives have a fitted effect of over 50% in size
* marks the source's active call; other numbers are inactive results; u = inconclusive; x = no result given; [ ] = remark or other dose. Unless noted, the call rests on the fitted dose curve; in most records, active means well fitted curve in the direction sought with a large enough effect; inconclusive means small, poorly fitted or top-dose-only effect, or another doubt; inactive means no such curve, though single readings can be large; an effect the other way counts as inactive or inconclusive.

SMILES | Nrf2 ARE act | Anesthetic bind | IDH1 R132H inh | Nrf2 block | Giardia kill | A549 tox | Resorufin autofl | IDH1 WT | IDH1 R132H conf
Cc1ccc(S(=O)(=O)n2nc(C)cc2C)cc1 | 2.9% | -9.2% | 2.1% | 26.3% | 13.8 | 0.8% | x | x | x
Cc1ccc(C2C3CSCC=C3C(C#N)=C(N)C2(C#N)C#N)cc1 (stereo unspecified) | u | -4.2% | u | 14.6µM* | -5.8 | u | 0.4 | -5.7% | 39.8µM*
COC(=O)c1ccccc1NC(=O)c1ccco1 | 24.4% | -18.8% | 2.2% | x | -17.5 | 6.6% | x | x | x
O=S1(=O)N=C(Oc2ccccc2-c2ccccc2)c2ccccc21 | x | x | x | 6.7% | x | -4.7% | x | x | x
Cc1cc(NC(=O)CCC(=O)N(c2ccccc2F)C(C(=O)NC2CCCC2)c2ccccc2)no1 (stereo unspecified) | -2.5% | -2.2% | u | -0.5% | 1.2 | -3.8% | -4.9 | 3.0% | 25.1µM*
Cc1c(C#N)c(N)nc2c3c(sc12)NC(=O)CC3c1ccc(Cl)cc1 (stereo unspecified) | -0.1%[9.22 µM] | 53.6% | 29.3µM* | -29.2% | -4.8 | -8.0% | 3.1 | 8.9% | 15.8µM*
CC(C)c1nc(N2CCN(C(=O)c3ccco3)CC2)c(C#N)c2c1COC(C)(C)C2 | 5.8% | -22.0% | 20.7µM* | u | -2.2 | -14.6% | -9.3 | -9.9% | 20µM*
CN(C(=O)COC(=O)c1c2c(nc3ccccc13)/C(=C/c1cccc([N+](=O)[O-])c1)CCC2)C1CCS(=O)(=O)C1 (stereo unspecified) | 3.4% | -3.6% | 4.2% | 1.0% | -9.5 | -4.7% | x | x | x
Cn1c(SSc2ccc(-c3cccnc3)n2C)ccc1-c1cccnc1 | 14.3% | x | 10.4µM* | 18.4% | -2.6 | -5.7% | 0.9 | 360.1% | 35.5µM*
Cc1ccc(C)c(N2CCN(CCCNC(=O)c3ccc4nc(CCc5ccccc5)oc4c3)CC2)c1 | 2.0% | 0.8% | 7.1% | x | x | u | x | x | x
O=C1c2ccccc2-c2n[nH]c(=O)c3ccc(N4CCCCC4)c1c23 | 0.5% | u | u | u | 4.7 | u | -3.7 | u | 31.6µM*
Fc1ccc(Nc2nc(NCc3ccco3)c3ccccc3n2)cc1 | -1.0% | 5.3% | u | 18.4µM* | 25.7 | -11.2% | 8.6 | 6.3% | 28.2µM*
Cc1ccc(-c2cc(C(F)F)n3ncc(C(=O)N4CCCCC4c4cccnc4)c3n2)cc1 (stereo unspecified) | 0.6% | -2.6% | u | u | 9.8 | 1.3% | -5.3 | 5.8% | 35.5µM*
CS[C@@H]1SC[C@H]2C(=O)N(C)C(C(C)C)C(=O)OC[C@@H](NC(=O)c3cnc4ccccc4n3)C(=O)N[C@@H](C)C(=O)N(C)[C@H]1C(=O)N(C)C(C(C)C)C(=O)OC[C@@H](NC(=O)c1cnc3ccccc3n1)C(=O)N[C@@H](C)C(=O)N2C (stereo partly specified) | x | -2.7% | x | x | x | x | x | x | x
Cc1cc2c(SCC(=O)NC3CCCCC3)ncnc2s1 | -0.5% | -15.4% | 10.2% | u | 2.3 | -15.8% | x | x | x
CCC1=C/C(=C/c2sc3ccccc3[n+]2CC)CC(C)(C)C1 | u | u | 0.0% | 0.9% | -20.7 | -0.2% | x | x | x
